The structures appear in SMILES notation. Records with an inconclusive call do not appear. Entries that show only a call come without a potency. Unmarked numbers belong to inactive results. The source made the active and inactive calls. Unless noted, calls come from the whole dose curve; as a rule, active = well fitted cell-killing curve with a large enough effect in the repeat runs; inconclusive = weak or mixed curves, or effect the other way; inactive = no such curve, though single readings can be large or run the other way.

In the first assay the target is Peroxisome proliferator-activated receptor gamma (Homo sapiens) (UniProt P37231). Briefly: qHTS assay to identify small molecule agonists of the peroxisome proliferator-activated receptor gamma (PPARg) signaling pathway (AID 743094; active = well fitted activation curve with a large enough effect in the signal ratio in the repeat runs, not every such curve was filed as active; the % refers to the signal ratio). As to conditions: HEK293H PPARg-UAS-bla, beta-lactamase FRET ratio, 17 h; series mostly up to 57 µM; activation: at the top concentration. The gist of the method: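 Agonism was assessed in a beta-lactamase reporter system, HEK293H cells with a stably integrated UAS-bla construct under PPARg control; the 17 h treatment at 37C preceded a 1 h room-temperature FRET substrate read.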
Chain of Peroxisome proliferator-activated receptor gamma (Homo sapiens) (P37231 whole entry, looked up): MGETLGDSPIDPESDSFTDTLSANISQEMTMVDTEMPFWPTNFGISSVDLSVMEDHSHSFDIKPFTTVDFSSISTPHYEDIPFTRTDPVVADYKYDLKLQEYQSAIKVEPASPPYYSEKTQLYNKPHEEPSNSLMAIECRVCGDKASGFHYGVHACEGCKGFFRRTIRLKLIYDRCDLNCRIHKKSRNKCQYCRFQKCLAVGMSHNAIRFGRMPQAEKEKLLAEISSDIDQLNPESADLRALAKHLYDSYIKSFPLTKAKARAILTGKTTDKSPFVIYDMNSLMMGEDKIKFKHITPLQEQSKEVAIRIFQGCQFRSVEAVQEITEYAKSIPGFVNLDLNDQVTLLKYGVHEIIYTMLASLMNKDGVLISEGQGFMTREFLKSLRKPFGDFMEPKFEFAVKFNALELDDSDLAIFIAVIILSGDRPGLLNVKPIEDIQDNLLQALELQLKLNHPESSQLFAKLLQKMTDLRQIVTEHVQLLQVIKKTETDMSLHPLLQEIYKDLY
In general terms: qHTS replaces the single test concentration by a dilution series.
Take `Cn1c([N+](=O)[O-])cnc1COC(N)=O`: the outcome was inactive.

As for `CC(C)Cc1ccccc1`, the result was inactive.

As to `O=[N+]([O-])C(CO)(CO)CO`, the result was inactive.

As for `O=S(=O)(O)CCS`, the outcome was inactive.

For `OC[C@@H](O)[C@@H](O)[C@H](O)[C@@H](O)CO`, the result was inactive.

Take `CC1Cc2ccccc2N1NC(=O)c1ccc(Cl)c(S(N)(=O)=O)c1` (stereo not drawn): the result was inactive.

Regarding `COC(=O)c1ccc(C(=O)OC)cc1`, the result was inactive.

Turning to `c1ccc2ccccc2c1`, the outcome was inactive.

As for `CC(C)(CO)COC(=O)C(C)(C)CO`, the outcome was inactive.

In the case of `O=[N+]([O-])c1cccc(Cl)c1`, the result was inactive.

In the case of `CCCCCCCCC`, the “activation” value was -2.56%.

Regarding `Cc1cc(=O)[nH]c(C(C)C)n1`, the outcome was inactive.

On to `Nc1c(S(=O)(=O)O)cc(Br)c2c1C(=O)c1ccccc1C2=O`, for which the result was inactive.

On to `Nc1cc(-c2ccncc2)c[nH]c1=O`, for which the outcome was inactive.

For `CCCCOCCO`, the result was inactive.

As for `CC(=O)Nc1ccc(C(=O)O)cc1`, the outcome was inactive.

As for `COCC(=O)O`, the result was inactive.

As for `C=CC(=O)OCCCCCCCC(C)C`, the “activation” value was -3.77%.

As for `CCCCCCCCCCCCOCC1CO1` (stereo not drawn), the result was inactive.

`CCC(C)C=O` (stereo not drawn): the result was inactive.

As for `CC1(C)CC(N=C=O)CC(C)(CN=C=O)C1` (stereo not drawn), the “activation” value is 1.06% [at 78.9 µM].

With `Clc1cc(Cl)c(Cl)cc1Cl`, the result was inactive.

In the case of `O=C(Cl)c1c(Cl)c(Cl)c(C(=O)Cl)c(Cl)c1Cl`, the outcome was inactive.

`CS(=O)(=O)c1ccc([C@@H](O)[C@@H](CO)NC(=O)C(Cl)Cl)cc1`: the outcome was inactive.

Take `C=C1C2CCC(C2)C1(C)C` (stereo not drawn): the result was inactive.

With `CCOC(=O)[C@H](CCc1ccccc1)N[C@@H](C)C(=O)N1Cc2ccccc2C[C@H]1C(=O)O`, the outcome was inactive.

With `C=C(C)C(=O)OCCCCCCCCCCCC`, the result was inactive.

With `OC1CCCC1`, the result was inactive.

Turning to `COCC(C)O` (stereo not drawn), the outcome was inactive.

For `Cc1ccc(C)c(C)c1`, the result was inactive.

For the compound `O=Nc1ccc(O)cc1`, the result was inactive.

`CCCCOCCOCCOC(=O)CCCCC(=O)OCCOCCOCCCC`: the outcome was inactive.

Take `CC[Si](OC(C)=O)(OC(C)=O)OC(C)=O`: the result was inactive.

In the case of `OC[C@@H](O)[C@H](O)[C@H](O)[C@@H](O)CO`, the result was inactive.

The target is the same in a further assay. Briefly: qHTS assay to identify small molecule antagonists of the peroxisome proliferator-activated receptor gamma (PPARg) signaling pathway (AID 743191; calls by dose curve; note: nearly all actives have a fitted effect of over 30% in size; note: potency is the fitted concentration of half-maximal effect). As to conditions: HEK293H PPARg-UAS-bla, beta-lactamase ratio, antagonist, 17 h; series mostly up to 62.6 µM; ratio activity, negative = inhibition: at the top concentration. The gist of the method: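 GeneBLAzer PPARg UAS-bla HEK293H cells, 5 h post-plating, exposed to compounds 17 h at 37C. LiveBLAzer B/G FRET substrate added for 1 h at room temperature; beta-lactamase reporter read by fluorescence intensity.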
On to `Cn1c([N+](=O)[O-])cnc1COC(N)=O`, for which the Potency entry is “inactive”.

Take `O=S(=O)(O)CCS`: the “ratio activity, negative = inhibition” value is -25.2%.

On to `COC(=O)c1ccc(C(=O)OC)cc1`, for which the Potency entry is “inactive”.

On to `CC1COc2ccccc2N1C(=O)C(Cl)Cl` (stereo not drawn), for which the Potency was 24.5 µM (active).

For the compound `Nc1cc(-c2ccncc2)c[nH]c1=O`, the Potency entry is “inactive”.

On to `CC(=O)Nc1ccc(C(=O)O)cc1`, for which the Potency entry is “inactive”.

Regarding `C=CC(=O)OCCCCCCCC(C)C`, the “ratio activity, negative = inhibition” value is 14%.

For the compound `CCCCCCCCCCCCOCC1CO1` (stereo not drawn), the Potency entry was “inactive”.

With `Clc1cc(Cl)c(Cl)cc1Cl`, the Potency result is “inactive”.

Take `CCOC(=O)[C@H](CCc1ccccc1)N[C@@H](C)C(=O)N1Cc2ccccc2C[C@H]1C(=O)O`: the Potency result was “inactive”.

`OC[C@@H](O)[C@H](O)[C@H](O)[C@@H](O)CO`: the Potency result was “inactive”.

System in the next assay: not listed separately
The assay is described as follows: qHTS assay to identify small molecule antagonists of the peroxisome proliferator-activated receptor gamma (PPARg) signaling pathway - cell viability counter screen (AID 743194). Note: nearly all actives have a fitted effect of over 55% in size. As to conditions: PPARg-bla HEK293H viability, CellTiter-Glo luminescence, 17 h, co-treated with 50 nM rosiglitazone; series mostly up to 62.6 µM; activity change, negative = cytotoxicity: at the top concentration. The essentials: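 Cytotoxicity counter screen in PPARg-bla HEK293H cells, same wells as reporter assay. Compounds plus 50 nM rosiglitazone (final) for 17 h at 37 C, then viability read by CellTiter-Glo luminescence.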
For `Cn1c([N+](=O)[O-])cnc1COC(N)=O`, the Potency entry was “inactive”.

In the case of `CC(C)Cc1ccccc1`, the Potency entry is “inactive”.

As for `O=[N+]([O-])C(CO)(CO)CO`, the Potency entry is “inactive”.

As for `O=S(=O)(O)CCS`, the “activity change, negative = cytotoxicity” value is 11.4%.

For the compound `OC[C@@H](O)[C@@H](O)[C@H](O)[C@@H](O)CO`, the Potency entry is “inactive”.

For `CC1Cc2ccccc2N1NC(=O)c1ccc(Cl)c(S(N)(=O)=O)c1` (stereo not drawn), the Potency result was “inactive”.

As for `COC(=O)c1ccccc1O`, the Potency entry is “inactive”.

For `COC(=O)c1ccc(C(=O)OC)cc1`, the Potency result is “inactive”.

Take `c1ccc2ccccc2c1`: the Potency result is “inactive”.

Take `CC(C)(CO)COC(=O)C(C)(C)CO`: the Potency entry was “inactive”.

For the compound `O=[N+]([O-])c1cccc(Cl)c1`, the Potency result was “inactive”.

As to `CC1COc2ccccc2N1C(=O)C(Cl)Cl` (stereo not drawn), the “activity change, negative = cytotoxicity” value is -0.701%.

As for `CCCCCCCCC`, the Potency result was “inactive”.

As for `Cc1cc(=O)[nH]c(C(C)C)n1`, the Potency entry was “inactive”.

Turning to `Nc1c(S(=O)(=O)O)cc(Br)c2c1C(=O)c1ccccc1C2=O`, the Potency entry is “inactive”.

As for `Nc1cc(-c2ccncc2)c[nH]c1=O`, the Potency result is “inactive”.

Consider `CCCCOCCO`, for which the “activity change, negative = cytotoxicity” value was 0.209%.

For the compound `CC(=O)Nc1ccc(C(=O)O)cc1`, the Potency entry was “inactive”.

For `COCC(=O)O`, the Potency result was “inactive”.

As to `C=CC(=O)OCCCCCCCC(C)C`, the Potency entry is “inactive”.

For the compound `CCCCCCCCCCCCOCC1CO1` (stereo not drawn), the Potency result is “inactive”.

For the compound `CCC(C)C=O` (stereo not drawn), the Potency entry is “inactive”.

Regarding `O=S(=O)(O)c1cc(S(=O)(=O)O)c2c(N=Nc3ccccc3)c(O)ccc2c1`, the Potency result was “inactive”.

As for `CC1(C)CC(N=C=O)CC(C)(CN=C=O)C1` (stereo not drawn), the Potency result is “inactive”.

Regarding `Clc1cc(Cl)c(Cl)cc1Cl`, the “activity change, negative = cytotoxicity” value is 8.13%.

In the case of `O=C(Cl)c1c(Cl)c(Cl)c(C(=O)Cl)c(Cl)c1Cl`, the “activity change, negative = cytotoxicity” value is -0.474%.

Take `CS(=O)(=O)c1ccc([C@@H](O)[C@@H](CO)NC(=O)C(Cl)Cl)cc1`: the Potency entry is “inactive”.

Regarding `C=C1C2CCC(C2)C1(C)C` (stereo not drawn), the Potency entry is “inactive”.

On to `CCOC(=O)[C@H](CCc1ccccc1)N[C@@H](C)C(=O)N1Cc2ccccc2C[C@H]1C(=O)O`, for which the Potency result was “inactive”.

As to `C=C(C)C(=O)OCCCCCCCCCCCC`, the Potency entry is “inactive”.

Consider `OC1CCCC1`, for which the Potency entry is “inactive”.

For the compound `COCC(C)O` (stereo not drawn), the Potency result is “inactive”.

Consider `Cc1ccc(C)c(C)c1`, for which the Potency result was “inactive”.

In the case of `O=Nc1ccc(O)cc1`, the Potency result was “inactive”.

Regarding `OCCOCCOCCOCCO`, the “activity change, negative = cytotoxicity” value is -9%.

For the compound `CCCCOCCOCCOC(=O)CCCCC(=O)OCCOCCOCCCC`, the Potency entry was “inactive”.

For the compound `CC[Si](OC(C)=O)(OC(C)=O)OC(C)=O`, the “activity change, negative = cytotoxicity” value was 7.58%.

As for `OC[C@@H](O)[C@H](O)[C@H](O)[C@@H](O)CO`, the Potency result was “inactive”.

For the origin of these results see PubChem BioAssay (Tox21).
